Screens: PubChem, several laboratories
HSV replic up = HSV replication enhancement; maximum fold increase; actives 0.005% (n = 220,000); HSV replication augmentation in cells, fold increase; AID 1956; in the data active means maximum fold increase above about 1.5; inconclusive means no clear call, values can overlap the other calls; tested in PC3 cells
Arbovirus inh = arbovirus infection inhibition | inhibition, % at 10 µM | actives 0.37% (n = 200,000) | arbovirus infection cell-based antiviral screen | AID 1251; in the data active means inhibition above about 30%
Measles CPE = protection of cells from measles virus. actives 1.5% (n = 140,000). protection (pct of control), % at 4 µM. AID 841. Measles virus-infected cells, CPE protection, absorbance; in the data active means protection mostly above about 24%, no sharp cut-off; inactive means mostly below about 26%
ROMK mod = modulates human ROMK potassium channel activity; P48048; Tet-inducible ROMK, thallium flux fluorescence; actives lie on both sides; B-score at 10 µM; actives 2% (n = 130,000); AID 1918;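 active means signal ratio slope over the read window, or its plate-corrected B-score, at least 3 SD from the plate mean, either direction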;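 further: B-score of the F/F0 ratio slope over 7 to 12 s after thallium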
Target sequence (P48048 whole entry, looked up): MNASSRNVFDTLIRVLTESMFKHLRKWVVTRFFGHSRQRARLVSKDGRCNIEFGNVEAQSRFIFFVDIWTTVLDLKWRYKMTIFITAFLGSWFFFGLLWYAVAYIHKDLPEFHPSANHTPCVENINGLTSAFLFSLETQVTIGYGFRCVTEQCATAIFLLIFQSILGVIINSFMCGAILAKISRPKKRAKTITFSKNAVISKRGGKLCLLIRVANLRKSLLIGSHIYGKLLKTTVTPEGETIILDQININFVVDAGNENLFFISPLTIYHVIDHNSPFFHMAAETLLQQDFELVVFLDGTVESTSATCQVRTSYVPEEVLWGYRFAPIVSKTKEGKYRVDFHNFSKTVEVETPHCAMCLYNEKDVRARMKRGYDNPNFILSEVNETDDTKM
Cl transport mod = modulates chloride dependent transport by human KCC2. KCC2 cells, thallium flux FluoZin-2 fluorescence. actives 2.2% (n = 190,000). Q9H2X9. B-score of Tl+ flux slope (higher = more flux/activation; lower = inhibition) at 10 µM;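 active means thallium flux slope and its plate-corrected score both differing from the plate sample mean at a set confidence after two filtering rounds, in either direction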;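 further: slope of fluorescence scaled to starting intensity during 10 to 20 s after thallium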
ROMK retest = confirmation of human ROMK potassium channel modulators | shares compounds with ROMK mod | ROMK thallium flux, fluorescence ratio; active compounds read low | normalized thallium flux (F/F0 slope) at 10 µM | actives 54% (n = 3,000) | AID 1917;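 active means Flux at 10 µM at least 3 SD below or above vehicle control mean in one or both replicates; inconclusive means no clear call, values can overlap the other calls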
Hits are given with their value; - = inactive; ? = inconclusive; . = not tested or not shown. In the library only some 4% were active in any assay of this set; here they are far more common.

SMILES	HSV replic up	Arbovirus inh	Measles CPE	ROMK mod	Cl transport mod	ROMK retest
N#C/C(=C\c1ccccc1)C(=O)N(c1ccccn1)C1CCCCC1	-	-	-	.	-	0.0452
CC(=O)c1c(C)n(-c2ccccc2)c2ccc(OCC(N)=O)cc12	-	-	.	.	.	.
CC(=O)c1cc(C(=O)N2CCCC(CCC(=O)N(C)CCc3ccccn3)C2)cs1 (stereo unspecified)	-	-	.	-	-	.
O=C(C1CC1)N1CCC(c2nc(-c3ccc(S(=O)(=O)N4CCCC4)cc3)no2)CC1	-	-	-	-	-	.
CCOc1ccc(N2C(=O)CC(N3CCN(C4CCc5ccccc5C4)CC3)C2=O)cc1 (stereo unspecified)	-	-	-	-2.1	.	0.064
COC(=O)c1ccc(NC(=S)NNC(=O)c2ccccc2)cc1	-	-	.	0.935	-	-
O=c1c2ccccc2c(C=Nc2ccc(O)cc2)c(O)n1Cc1ccccc1	-	.	.	-4.6	-	0.041
O=C(CSc1nc(O)cc(=O)n1-c1ccccc1)Nc1nc2ccccc2s1	-	.	.	-	-	.
COc1ccc(-n2c(SCC(=O)/C(C#N)=C(\C)N)nc3ccccc3c2=O)cc1OC	-	.	.	.	-	.
O=C1C(=O)N(CCN2CCOCC2)C(c2ccccn2)/C1=C(/O)c1ccccc1 (stereo unspecified)	-	-	-	-	.	.
O=C(C[n+]1cccc(CO)c1)Nc1nc2ccccc2s1	-	-	.	-	-	.
Cc1cc(C)cc(OCc2ccc(C(=O)N3N=C(C(F)F)CC3(O)C(F)F)o2)c1 (stereo unspecified)	.	-	-	3	-	-
CN1C(C(=O)NCc2ccccc2)CC2Cn3c(nc4ccccc43)C21 (stereo unspecified)	-	.	.	.	-	.
O=C(Oc1ccc(=O)n(-c2ccccc2)n1)c1ccc(F)cc1	-	-	.	-3.83	.	0.0534
Cc1ccc(S(=O)(=O)N2CCCCC2)cc1NC(=O)CSc1nncn1-c1ccccc1	-	-	.	-	-	.
COc1cccc(NC(=S)N(CCCN2CCC(C)CC2)Cc2cccs2)c1	-	-	.	-3.4	-	0.061
CC(=O)NC1C(Oc2ccc3c(C)cc(=O)oc3c2)OC(COC(C)=O)C(OC(C)=O)C1OC(C)=O (stereo unspecified)	-	-	.	-	-	.
CC(=O)c1cc(NC(=O)c2ccc(C)cc2)c(=O)oc1/C=C/N(C)C	?	-	-	.	.	.
CCN1CCN(CCCNC(=O)c2ccc(/C=C3/Sc4ccccc4N(Cc4ccccc4F)C3=O)cc2)CC1	-	-	.	-3.3	-	-
CCOc1ccc(-c2[nH]ncc2-c2ccc(OC)c(OC)c2)c(O)c1	-	-	-	3.7	-	0.099
CC(C)(C)OC(=O)N1CCC2(CC1)Oc1ccc(F)cc1C(=O)C21CC(c2ccccc2)=NO1 (stereo unspecified)	-	.	.	.	.	.
COc1ccc(-c2nn(-c3ccccc3)cc2C(=O)NC(=S)Nc2cc(Cl)ccc2Cl)cc1	-	.	.	.	-	.
[NH-]c1ncnc2c1N=C[N+]2=CC=CCO	-	.	.	.	-	.
CC(C)(C)c1ccc(Cn2c(=N)n(CC(O)c3ccco3)c3ccccc32)cc1 (stereo unspecified)	.	-	.	-2.73	.	0.0508
Cc1cc(C)c(S(=O)(=O)Nc2ccccc2C(=O)OCC(=O)NCc2ccccc2)c(C)c1	-	-	.	-	-	.
SMILES	HSV replic up	Arbovirus inh	Measles CPE	ROMK mod	Cl transport mod	ROMK retest
Cc1ccc(S(=O)(=O)/N=C2/NC(=O)/C(=C/c3cccnc3)S2)cc1	-	-	-	.	-	.
Cc1cccc(NC(=S)N(CCN(C)C)Cc2cc3cc(C)cc(C)c3[nH]c2=O)c1	-	-	-	-4.9	-	0.06
CCCCOc1ccc(CSCCN)cc1Cl	-	.	.	-3.2	-	?
Clc1ccccc1-c1nnc2sc(-c3ccccn3)nn12	-	-	-	.	-	-
O=C1NC(=Nc2ccc3ccccc3c2)S/C1=C/c1ccco1	-	-	.	2.6	-	-
O=C(O)c1ccccc1C(=O)Nc1n[nH]c(=S)s1	-	-	-	.	-	.
Cc1ccc(CN2CCC(c3nc4ccc(Cl)cc4[nH]3)CC2)cc1	-	-	-	.	.	?
CCCCNC(=O)[C@@H]1CC=C[C@@H]2CCN(C3CC3)C(=O)[C@@H]21	-	.	.	.	.	.
Oc1ccc(/C=C/c2ccc3ccccc3n2)cc1	-	-	.	-	-	.
COc1ccc(C(=O)Nc2cc(C(C)=O)c(/C=C/N(C)C)oc2=O)cc1	.	-	-	.	-	0.037
C=C(C)CN(CC)c1nc(N)c(C#N)c(CC#N)c1C#N	-	-	-	-2.59	.	0.0547
CCOc1ccccc1N1CC(C(=O)Nc2cccc(S(=O)(=O)N3CCCCC3)c2)CC1=O (stereo unspecified)	-	-	.	-	-	.
Cc1cccc(C2c3[nH]c4ccccc4c3CCN2C(=O)c2nn(C)c(=O)c3ccccc23)n1 (stereo unspecified)	-	-	.	-4	-	0.066
NC(=S)NNC(=O)Nc1ccc(Cl)c(Cl)c1	-	-	-	-	-	.
Cc1ccc(C(=O)NC(C)C(c2cccs2)N2CCCC2)s1 (stereo unspecified)	-	-	.	-3.6	-	-
COc1ccc(Br)cc1CN(C)CC(=O)NCCc1ccccc1	-	-	.	-	-	.
CC(NC(=O)/C(C#N)=C/c1cccs1)c1ccccc1 (stereo unspecified)	-	-	.	-4.6	-	0.054
CC(C)NC(=O)C1(O)c2ccccc2NC(=O)N1c1ccc(Cl)c(Cl)c1 (stereo unspecified)	-	-	-	.	-	?
COC(=O)c1c(NC(=O)CSc2nc3ccccc3c(=O)n2Cc2ccco2)sc(C)c1C	-	-	-	.	-	.
N#C/C(=C(/O)c1cc2ccccc2o1)c1nc2ccccc2s1	-	.	.	.	-	0.058
CC(C)[C@H]1COCCS(=O)(=O)N1Cc1ccccc1	-	.	.	.	.	.
Cc1cc(C(=O)N/N=C/c2c(C)nn(-c3ccccc3)c2C)n[nH]1	-	.	.	.	-	.
CC(c1ccccc1)N1C(=O)CC(Sc2ncccc2C(=O)O)C1=O (stereo unspecified)	-	-	-	0.9	-	-
Cc1nn(-c2ccccc2)c(Cl)c1C(=O)NCC(C)C	-	-	-	.	-	.
CC(C)CCNC(=O)C1CC2Cn3c(nc4cc(Cl)c(Cl)cc43)C2N1C (stereo unspecified)	-	.	.	.	.	.
SMILES	HSV replic up	Arbovirus inh	Measles CPE	ROMK mod	Cl transport mod	ROMK retest
COc1ccc(OC)c(Nc2nnc(C)c(=O)[nH]2)c1	-	-	.	-	-	.
Oc1c(Cl)cc(Cl)cc1/C=N/c1nccs1	-	-	-	3.08	-	0.103
COc1ccccc1Nc1cc(C(=O)N2CCc3ccccc3C2)c2ccccc2n1	-	-	.	-	-	.
CCOC(=O)C[C@H]1c2cc(F)ccc2S(=O)(=O)N1C1CCCC1	-	.	.	.	.	.
CC(=O)N1CCc2cc(Br)cc(S(=O)(=O)NCc3ccccn3)c21	-	-	-	-7.4	.	-
CSc1nc2ncc(C(=O)O)c(N)n2n1	-	-	.	-	-	.
COCCCN=C1NN=C(c2cc(C)n(Cc3ccco3)c2C)CS1	-	-	-	1.3	-	-
COC(=O)CCN(C(=O)c1ccc(N2CCCCC2)c([N+](=O)[O-])c1)c1ccccn1	-	-	.	-2.1	-	0.067
CN1C(=O)N(C)c2ccc(C=O)c3cccc1c23	-	-	.	-3.4	-	0.068
CS(=O)(=O)Nc1ccc(C(=O)Nc2ccccc2C(=O)N2CCCC2)cc1	-	-	-	.	.	-
COc1cc(C2Oc3ccccc3C=C2[N+](=O)[O-])cc(OC)c1OC (stereo unspecified)	-	.	.	-7	-	0.033
O=C(NC(Nc1ncc(S(=O)(=O)c2ccc([N+](=O)[O-])cc2)s1)(C(F)(F)F)C(F)(F)F)c1ccc(Cl)cc1	.	-	-	-3	-	-
COc1ccc(/C=C/S(=O)(=O)NCc2ccccc2)cc1OC	-	-	.	-	-	.
CN(C)C(=S)c1ccccc1	-	.	.	.	-	-
CCn1c(SCc2ccccc2Cl)nc2ccccc21	-	-	-	.	-	.
